# HP1b binding inh = inhibitors of HP1-beta chromodomain binding to methylated histone tails; AlphaScreen HP1-beta / biotin-H3K9me3 peptide binding; Potency, µM (highest dose often 114 µM), inactives show at the top dose activity change, negative = inhibition, hits mostly inhibitors; 0.56% of 390,000 active; AID 540317; also: potency is read from the fitted curve at half-maximal effect; nearly all actives have a fitted effect of over 70% in size
#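 Compound inhibition of the preformed complex between 50 nM HP1-beta and 50 nM biotinylated H3K9me3 peptide was read by AlphaScreen. Buffer was PBS pH 7.4 with 0.01% Tween-20. Incubations ran 30 min at room temperature, with 10 ug/mL donor/acceptor beads.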
# JMJD2A Tudor inh = blocks the human JMJD2A Tudor domain. Potency, µM (doses to about 114 µM), for the others: at the top dose activity change, negative = inhibition, actives largely listed as inhibitors. AlphaScreen JMJD2A-Tudor / H3K4me3 peptide binding. O75164. 4.4% of 390,000 active; also: potency is read from the fitted curve at half-maximal effect; % is scaled to controls: 0 for no effect and ±100 for the full control effect; nearly all actives have a fitted effect of over 50% in size
# L3MBTL1 block = L3MBTL1 (human) inhibition. Q9Y468. AlphaScreen L3MBTL1–H3K9me1 peptide binding. Potency, µM (highest dose often 57.1 µM), for the others: top-dose activity, negative = inhibition, actives largely listed as inhibitors. 0.66% of 230,000 active; also: potency is read from the fitted curve at half-maximal effect; % is scaled to controls: 0 for no effect and ±100 for the full control effect; nearly all actives have a fitted effect of over 60% in size
# Target sequence (Q9Y468 whole entry, looked up): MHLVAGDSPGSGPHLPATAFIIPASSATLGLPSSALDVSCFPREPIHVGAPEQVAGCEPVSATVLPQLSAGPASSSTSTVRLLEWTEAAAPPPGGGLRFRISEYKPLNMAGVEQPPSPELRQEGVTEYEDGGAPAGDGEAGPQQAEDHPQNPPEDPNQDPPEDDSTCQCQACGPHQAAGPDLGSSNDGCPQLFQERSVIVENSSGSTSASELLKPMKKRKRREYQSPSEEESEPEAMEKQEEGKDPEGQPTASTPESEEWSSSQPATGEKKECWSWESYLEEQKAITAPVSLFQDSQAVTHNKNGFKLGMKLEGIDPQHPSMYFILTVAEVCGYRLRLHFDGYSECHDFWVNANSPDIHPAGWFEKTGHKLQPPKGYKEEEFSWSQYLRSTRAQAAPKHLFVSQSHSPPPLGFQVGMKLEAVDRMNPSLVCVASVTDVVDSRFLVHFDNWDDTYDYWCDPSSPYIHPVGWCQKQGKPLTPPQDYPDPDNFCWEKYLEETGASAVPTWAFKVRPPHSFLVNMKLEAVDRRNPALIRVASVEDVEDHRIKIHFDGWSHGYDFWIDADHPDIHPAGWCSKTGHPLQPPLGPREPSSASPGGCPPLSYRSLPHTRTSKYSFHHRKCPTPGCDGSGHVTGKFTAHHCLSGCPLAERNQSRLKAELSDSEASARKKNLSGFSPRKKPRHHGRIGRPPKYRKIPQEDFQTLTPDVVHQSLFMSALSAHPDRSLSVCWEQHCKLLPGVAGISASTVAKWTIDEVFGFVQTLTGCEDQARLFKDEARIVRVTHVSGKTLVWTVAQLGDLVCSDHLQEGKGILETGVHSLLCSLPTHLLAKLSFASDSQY
#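 First, the protein-peptide complex forms for 30 min at room temperature (L3MBTL1 50 nM, biotinylated H3K9me1 peptide 75 nM). Next, compounds are pin-transferred and incubated 30 min. Finally, AlphaScreen beads are added and read after 30 min.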
# PI5P4Ka inh = PI5P4K alpha (human) kinase inhibition; PI5P4Kalpha enzyme, ADP-Glo luminescence, 60 min; hits give low values; AID 652105; 1.2% of 330,000 active; max response, %; P48426; active = max response of -50% or lower; inconclusive = between -30% and -50%; inactive = -30% or higher; also: value at the top dose of about 77 µM; % is scaled to controls: 0 for no effect and ±100 for the full control effect
#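 qHTS, 1536-well: enzyme/substrate mix, compound by pin tool, 5 microM ATP final; RT 60 min; ADP-Glo reagents 1 (45 min) then 2 (30 min); luminescence.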
# G9a inh = blocks human histone lysine methyltransferase G9a; Q96KQ7; G9a H3K9 monomethylation, AlphaScreen, 2 h; Potency, µM (titrated, usually from 102 µM), for inactives: at the highest dose activity, negative = inhibition, most hits filed as inhibitors; 8.8% of 350,000 active; AID 504332; also: potency is read from the fitted curve at half-maximal effect; % is scaled to controls: 0 for no effect and ±100 for the full control effect; nearly all actives have a fitted effect of over 75% in size
#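 Quantitative HTS format: methyltransferase activity on a biotin-tagged H3K9 peptide is measured by AlphaScreen, using a rabbit anti-monomethyl-H3K9 antibody with streptavidin donor and anti-IgG acceptor beads. Final levels are 20 nM enzyme, 500 nM peptide, 20 uM SAM; 2 h RT.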
# BAZ2B block = blocks human BAZ2B; Q9UIF8; AlphaScreen BAZ2B-H3K14Ac peptide displacement; Potency, µM (doses to about 114 µM), for inactives: at the top dose activity change, negative = inhibition, most hits filed as inhibitors; 4.4% of 360,000 active; also: potency is read from the fitted curve at half-maximal effect; % is scaled to controls: 0 for no effect and ±100 for the full control effect; nearly all actives have a fitted effect of over 60% in size
#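 In this displacement format the biotinylated H3(5-23) peptide acetylated at Lys14 serves as ligand at 50 nM, with BAZ2B at 50 nM in PBS pH 7.4 containing 0.01% Tween-20. Donor and acceptor beads are 10 ug/mL final.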
# * = called active by the depositor; ? = inconclusive; . = no result given; [ ] = another dose, or the depositor's remark. A selection: hits, their analogues and other compounds. The true share with any hit is near 11%. Unless noted, calls follow the shape of the dose curve; as a rule, active = well fitted inhibition curve with a large enough effect; inconclusive = small, poorly fitted or top-dose-only effect; inactive = no such curve, though single readings can be large or run the other way.
SMILES,HP1b binding inh,JMJD2A Tudor inh,L3MBTL1 block,PI5P4Ka inh,G9a inh,BAZ2B block
COC(=O)Cc1c(C)c2c(OCc3nn[nH]n3)cc(C)cc2oc1=O,24%,-30%,11%,1,45µM*,-7%
O=C(CN1CCCCCC1)N/N=C/c1ccc(Cl)c(Cl)c1,-24%,8.9µM*,-9%,-6,13µM*,50µM*
COC(=O)CN1C(=O)CSc2ccc(S(=O)(=O)Nc3c(C)cc(C)cc3C)cc21,21%,-3%,.,.,-24%[59 µM],-16%
O=C(C1COc2ccccc2O1)N1CCN(c2nc3c(F)cccc3s2)CC1 (stereo not drawn),16%,-11%,.,.,-15%[59 µM],-14%
CC(C)c1ccc(S(=O)(=O)c2nnn3c2nc(N2CCCCC2)c2sccc23)cc1,44%,-8%,.,.,-3%[59 µM],-17%
O=C(CSc1nccn1C1CCCC1)Nc1cccc(F)c1,9%,-29%,.,.,-16%[59 µM],79µM*
CN1CCN(C(=O)c2ccc(C(C)(C)C)cc2)CC1,51%,-19%,4%,.,16%[59 µM],79µM*
O=C(CCCOc1ccc(Cl)cc1Cl)Nc1cccnc1,26%,-16%,.,3,45µM*,5%
O=C(Nc1nc2ccccc2n1CCN1CCOCC1)c1cccc([N+](=O)[O-])c1,.,.,.,.,9%[59 µM],.
CCn1c(C)cc(=S)c2ccccc21,20%,-26%[57.1 µM],-4%,4,3.2µM*,-31%
COc1ccc(-n2ncc(C(=O)Nc3ccc4c(c3)OCCO4)c2C2CCN(C(=O)OC(C)(C)C)CC2)cc1,11%,-36%,.,.,-44%[59 µM],-9%[57.1 µM]
COc1cccc(CN2CCNC(=O)C2CC(=O)NC2Cc3ccccc3C2)c1 (stereo not drawn),40%,-11%,-11%,-3,45µM*,?
Cc1nnc(SC(C)C(=O)Nc2ccc(Cl)cn2)n1Cc1ccccc1 (stereo not drawn),52%,-6%,0%,.,5%,9%
CC(C)c1nnc(NC(=O)c2cccc(NC(=O)C(F)(F)F)c2)s1,-7%,-12%,2%,2,13µM*,-12%
CCOc1ccc(-n2c(SCc3ccc(C(=O)OC)o3)nc3c([nH]c4ccccc43)c2=O)cc1,16%[57 µM],-16%,.,.,-1%[59 µM],-3%
O=C(CSc1ccsc1[N+](=O)[O-])N1CCCCCC1,4%,-13%,.,-14,45µM*,.
COc1ccc(N2CCN(C(=O)c3cccc(F)c3)CC2)c([N+](=O)[O-])c1,1%,?,-18%,4,-48%,?
COc1cccc(C(=O)NC2=NC(c3ccccc3F)CC(=O)N2)c1 (stereo not drawn),34%,-12%,.,.,-27%[59 µM],2%
Cc1ccc(C=C2C=C(c3ccccc3)OC2=O)cc1,.,.,.,1,.,.
CCCCCc1cc(=O)oc2c(C(CCN3CCN(c4ccccc4)CC3)c3ccc(N(C)C)cc3)c(OC)cc(OC)c12 (stereo not drawn),?,22µM*,.,-6,?,6.3µM*
Brc1ccc(OCCCCN2CCCCC2)cc1,18%,-13%,56%,0,.,7%
CCN(CC)c1ccc(-c2n[nH]c(=S)n2-c2ccccc2)cc1,-3%,20µM*,-17%,-14,1.4µM*,-38%
CCN(CC)CCNc1ccc(C)c2sc3ccc(O)cc3c(=O)c12,?,22µM*,.,2,.,.
Cc1ccc(-c2nnc(-c3ccc(NC(=O)c4ccco4)cc3)o2)cc1,13%,-30%,4%,4,8%[12.7 µM],3%
CN(C)CCCN(C(=O)c1sc2ccccc2c1Cl)c1nc2c(F)cccc2s1,-7%,?,-4%,-2,25µM*,-17%
SMILES,HP1b binding inh,JMJD2A Tudor inh,L3MBTL1 block,PI5P4Ka inh,G9a inh,BAZ2B block
COC(=O)c1ccc(Oc2coc3cc(OCc4ccc([N+](=O)[O-])cc4)ccc3c2=O)cc1,9%,-26%,-8%,?,56µM*,-23%
COc1ccc(N2CCN(C(=O)CSc3ncccc3-c3nc4ccccc4[nH]3)CC2)cc1,-15%,?,-3%,.,25µM*,?
Cc1cc(C)cc(NS(=O)(=O)c2ccc3c(c2)CCCN3C(=O)C2CCC2)c1,26%[57 µM],-7%,.,.,2%[59 µM],1%
COCCN(C(=O)c1ccc(N2CCCC2=O)cc1)c1c(N)n(Cc2ccccc2)c(=O)[nH]c1=O,35%,-12%,0%,-5,7.9µM*,6%
O=C(c1ccc(Cl)cc1)[C@@H]1[C@@H]2C(=O)N(c3ccc(Cl)cc3)C(=O)[C@@H]2C2c3ccccc3C=NN21 (stereo partly drawn),24%,-9%,-4%,1,-20%[59 µM],-7%
O=C(C1CCCCC1)N1CCN(c2ccccc2F)CC1,36%,-9%[57.1 µM],.,-9,-5%[12.7 µM],12%
N#Cc1cc2cc3c(cc2nc1SCC(=O)N1CCCC1)OCCO3,18%,-12%,.,0,28µM*,-2%
CC1CC(c2ccccc2)n2nc(NC(=O)CCc3ccccc3)nc2N1 (stereo not drawn),54%,79µM*,-3%,1,1%[59 µM],50µM*
CC(C)(C)C(=O)c1sc(Nc2ccccc2)nc1N,?,56µM*,-17%,.,25µM*,50µM*
CCOc1ccc2oc(C(=O)Nc3ccc(N4CCOCC4)cc3)c(C)c2c1,35%,-5%,.,-4,13µM*,-6%
Cc1ccc(C2NC(=S)N3C(c4ccc(C)cc4)NC(=S)N23)cc1 (stereo not drawn),.,.,.,-79*,.,.
COc1ccc(-n2nnc(-c3nsc(NC(=O)c4cccs4)n3)c2C)cc1OC,13%,-5%,.,.,-7%[59 µM],-25%
O=C(CCN1C(=O)c2ccccc2C1=O)N1CCN(Cc2ccc(Cl)cc2Cl)CC1,14%,-19%,-9%,.,40µM*,4%
COc1cccc(CNC(=O)CC(c2ccc(F)cc2)N2Cc3ccccc3C2=O)c1 (stereo not drawn),12%,-7%,.,.,-11%[59 µM],-37%
